The source made the active and inactive calls. Unless noted, no rule for the calls is given here.
How the values were obtained:
[1] = tested on: Wnt5a (protein binding on small-molecule microarray); test: small molecules binding Wnt5a protein – biophysical, small-molecule microarray, 635/667 nm fluorescence, primary screen (AID 1142); settings: 635 nm fluorescence, higher = more signal;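 also: fluorescence read at 667 nm with signal to noise per printed feature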
[2] = ATP-based viability of Huh7 replicon cells – cell-based, CellTiter-Glo luminescence, basal, 48 h, cytotoxicity control for HCV replication inhibitor project, primary screen (AID 1143); settings: higher = more signal, called active from +8 up or from −8 down;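 also: Huh7 hepatoma cells carrying a hepatitis C replication reporter with no stimulus; test concentration not given here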
[3] = Pseudomonas biofilm growth suppression – PAO1 strain, BacTiter-Glo luminescence, LB-PBS, primary screen (AID 1144); settings: P. aeruginosa PAO1 biofilm, 12 h, higher = more signal
[4] = basal CRE-LacZ reporter activity in PC12 – cell-based, unstimulated, primary screen (AID 1145); settings: no forskolin, luminescence, 4.5 h, higher = more signal, called active from +8 up or from −8 down
[5] = forskolin-driven CRE-LacZ activity in PC12 – cell-based, CRE-LacZ reporter, forskolin-stimulated, primary screen (AID 1146); settings: luminescence, 4.5 h, higher = more signal, called active from +8 up or from −8 down;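 also: PC12 cells with 6xCRE LacZ reporter stimulated by forskolin 10 µM; beta-galactosidase reporter signal reflecting CREB driven transcription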
[6] = target: Streptavidin (Streptomyces avidinii) (UniProt P22629); test: compounds binding control protein streptavidin – biophysical, small-molecule microarray, 635/667 nm fluorescence, artefact control for SMM compound annotation, primary screen (AID 1147); settings: higher = more signal;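 also: signal reflects streptavidin binding to arrayed compounds as a control protein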
Streptavidin (Streptomyces avidinii), sequence (P22629 whole entry, looked up): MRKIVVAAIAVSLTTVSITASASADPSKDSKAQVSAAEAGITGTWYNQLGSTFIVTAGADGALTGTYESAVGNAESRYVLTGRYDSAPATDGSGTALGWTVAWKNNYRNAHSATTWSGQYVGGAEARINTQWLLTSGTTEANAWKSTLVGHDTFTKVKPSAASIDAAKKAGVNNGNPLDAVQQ

[7] = probe aInhba binding on compound microarray – biochemical, small-molecule microarray, 635/667 nm fluorescence, primary screen (AID 1148); settings: higher = more signal;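 also: score merges 667nm spot fluorescence with signal-to-noise for antibody binding to printed compounds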
Torsin-1A (Homo sapiens) [8] = target: Torsin-1A (Homo sapiens) (UniProt O14656); test: TOR1A wild-type binding on microarray – cell lysate, small-molecule microarray, lysate, 635/667 nm, primary screen (AID 1149); settings: COS7 hTOR1A-WT lysate, 635 nm fluorescence, higher = more signal
Torsin-1A (Homo sapiens), sequence (O14656 whole entry, looked up): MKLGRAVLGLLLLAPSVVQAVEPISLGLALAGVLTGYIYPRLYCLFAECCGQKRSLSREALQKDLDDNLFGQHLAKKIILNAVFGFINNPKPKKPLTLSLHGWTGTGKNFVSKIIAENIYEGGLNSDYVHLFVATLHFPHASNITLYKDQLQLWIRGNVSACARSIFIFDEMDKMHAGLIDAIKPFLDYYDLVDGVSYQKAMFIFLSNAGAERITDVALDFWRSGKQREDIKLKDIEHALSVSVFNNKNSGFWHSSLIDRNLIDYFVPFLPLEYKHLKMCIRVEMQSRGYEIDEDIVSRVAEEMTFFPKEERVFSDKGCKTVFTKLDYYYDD

Torsin-1A (Homo sapiens) [9] = target: Torsin-1A (Homo sapiens) (UniProt O14656); test: torsin A mutant lysate binding on microarrays – cell lysate, small-molecule microarray, COS7 lysate, 635/667 nm fluorescence, primary screen (AID 1150); settings: COS7 hTOR1A mutant lysate, 635 nm fluorescence, higher = more signal;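 also: score pools 667 nm emission and signal to noise measuring lysate protein binding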
[10] = tested on: Sonic hedgehog protein (Shh); test: Sonic hedgehog microarray binding compounds – biochemical, small-molecule microarray, 635/667 nm fluorescence, primary screen (AID 1151); settings: 635 nm fluorescence, higher = more signal;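 also: Shh protein binding to compounds spotted on small-molecule microarray slides; score combines spot fluorescence intensity with signal-to-noise across triplicate slides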
[11] = optical density shifts of acrAB sulA E. coli – strain DRC41, OD650, 48 h, E. coli filamentation inducer project, primary screen (AID 1152); settings: higher = more signal, called active from +8 up or from −8 down;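 also: E. coli MC1000 strain DRC41 lacking acrAB efflux pump and sulA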
[12] = probe aLefty1 binding on compound microarray – biochemical, small-molecule microarray, 635/667 nm fluorescence, primary screen (AID 1153); settings: higher = more signal;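 also: score merges spot fluorescence with signal-to-noise ratio from the scanned slide images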
[13] = plasmodial surface anion channel blockers, osmotic lysis – cell-based, P. falciparum Indochina, OD700, 1 h, primary screen (AID 1154); settings: P. falciparum Indochina infected RBC osmotic lysis, higher = more signal, called active from +8 up or from −8 down
[14] = plasmodial surface anion channel blockers, osmotic lysis – cell-based, P. falciparum Indochina, OD700, 2 h, primary screen (AID 1155);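 also: lysis reports solute entry through the parasite surface anion channel PSAC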; settings: P. falciparum Indochina infected erythrocytes, higher = more signal, called active from +8 up or from −8 down
[15] = changes in parasitized red cell lysis, either direction – P. falciparum Indochina, OD700, 3 h, PSAC antagonist project, primary screen (AID 1156); settings: P. falciparum-infected erythrocytes, osmotic lysis, higher = more signal, called active from +8 up or from −8 down
[16] = plasmodial surface anion channel blockers, osmotic lysis – cell-based, P. falciparum Indochina, OD700, 18 h, primary screen (AID 1157); settings: P. falciparum Indochina infected erythrocytes, osmotic lysis OD700, 18 h; higher = more signal, called active from +8 up or from −8 down
[17] = S6 kinase pathway phospho-S6 level changes – cell-based, A549, cytoblot, luminescence, serum-stimulated, primary screen (AID 1158); settings: 5 h, higher = more signal;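 also: serum-stimulated A549 lung adenocarcinoma cells; signal is phosphorylated S6 detected by cytoblot immunostaining with HRP secondary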
[18] = target: NADPH oxidase 2 (Homo sapiens) (UniProt P04839); test: compounds shifting NOX2 Amplex Red fluorescence – cell-based, HEK293-NOX2, PMA-stimulated, NOX inhibitor project, primary screen (AID 1159); settings: 45 min, higher = more signal, called active from +8 up or from −8 down; also: test concentration not given here
NADPH oxidase 2 (Homo sapiens), sequence (P04839 whole entry, looked up): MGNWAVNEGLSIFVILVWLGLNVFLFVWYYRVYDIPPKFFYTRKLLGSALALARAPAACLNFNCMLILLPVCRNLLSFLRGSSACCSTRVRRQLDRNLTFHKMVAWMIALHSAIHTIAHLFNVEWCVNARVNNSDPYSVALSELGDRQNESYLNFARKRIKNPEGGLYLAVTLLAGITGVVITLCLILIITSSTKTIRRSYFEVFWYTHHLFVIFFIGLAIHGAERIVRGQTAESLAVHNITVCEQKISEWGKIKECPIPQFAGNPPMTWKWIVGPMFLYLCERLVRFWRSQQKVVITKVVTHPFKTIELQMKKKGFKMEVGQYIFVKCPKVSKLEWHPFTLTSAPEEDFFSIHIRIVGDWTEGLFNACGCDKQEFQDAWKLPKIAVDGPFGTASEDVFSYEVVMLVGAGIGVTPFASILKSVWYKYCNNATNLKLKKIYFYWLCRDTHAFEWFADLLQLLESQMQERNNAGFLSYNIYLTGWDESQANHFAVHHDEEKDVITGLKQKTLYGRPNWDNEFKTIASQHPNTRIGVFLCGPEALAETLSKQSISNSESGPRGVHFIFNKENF

[19] = target: NADPH oxidase 4 (Homo sapiens) (UniProt Q9NPH5); test: compounds shifting NOX4 Amplex Red fluorescence – cell-based, HEK293-NOX4, tetracycline-induced, NOX inhibitor project, primary screen (AID 1160); settings: HEK293-NOX4, Amplex Red H2O2 fluorescence, 45 min; higher = more signal, called active from +8 up or from −8 down
NADPH oxidase 4 (Homo sapiens), sequence (Q9NPH5 whole entry, looked up): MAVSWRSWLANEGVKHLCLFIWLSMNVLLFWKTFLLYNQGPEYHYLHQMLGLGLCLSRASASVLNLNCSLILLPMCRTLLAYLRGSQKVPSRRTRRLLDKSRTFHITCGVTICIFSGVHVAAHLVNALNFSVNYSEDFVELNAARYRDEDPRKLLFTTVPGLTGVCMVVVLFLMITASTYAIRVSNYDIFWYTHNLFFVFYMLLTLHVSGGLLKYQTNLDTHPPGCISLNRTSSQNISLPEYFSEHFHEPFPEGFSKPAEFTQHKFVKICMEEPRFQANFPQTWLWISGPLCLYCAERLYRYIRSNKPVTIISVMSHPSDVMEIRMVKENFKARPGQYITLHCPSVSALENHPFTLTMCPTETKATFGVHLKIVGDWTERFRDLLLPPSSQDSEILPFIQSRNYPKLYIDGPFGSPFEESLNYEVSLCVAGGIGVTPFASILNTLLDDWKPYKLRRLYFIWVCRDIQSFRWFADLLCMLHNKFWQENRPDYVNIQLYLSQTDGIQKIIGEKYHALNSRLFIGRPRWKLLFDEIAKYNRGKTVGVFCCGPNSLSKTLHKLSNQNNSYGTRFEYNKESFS

[20] = target: NADPH oxidase 5 (Homo sapiens) (UniProt Q96PH1); test: compounds shifting NOX5 Amplex Red fluorescence – cell-based, HEK293-NOX5, NOX inhibitor project, primary screen (AID 1161); settings: HEK293-NOX5, ionomycin, 45 min, higher = more signal
NADPH oxidase 5 (Homo sapiens), sequence (Q96PH1 whole entry, looked up): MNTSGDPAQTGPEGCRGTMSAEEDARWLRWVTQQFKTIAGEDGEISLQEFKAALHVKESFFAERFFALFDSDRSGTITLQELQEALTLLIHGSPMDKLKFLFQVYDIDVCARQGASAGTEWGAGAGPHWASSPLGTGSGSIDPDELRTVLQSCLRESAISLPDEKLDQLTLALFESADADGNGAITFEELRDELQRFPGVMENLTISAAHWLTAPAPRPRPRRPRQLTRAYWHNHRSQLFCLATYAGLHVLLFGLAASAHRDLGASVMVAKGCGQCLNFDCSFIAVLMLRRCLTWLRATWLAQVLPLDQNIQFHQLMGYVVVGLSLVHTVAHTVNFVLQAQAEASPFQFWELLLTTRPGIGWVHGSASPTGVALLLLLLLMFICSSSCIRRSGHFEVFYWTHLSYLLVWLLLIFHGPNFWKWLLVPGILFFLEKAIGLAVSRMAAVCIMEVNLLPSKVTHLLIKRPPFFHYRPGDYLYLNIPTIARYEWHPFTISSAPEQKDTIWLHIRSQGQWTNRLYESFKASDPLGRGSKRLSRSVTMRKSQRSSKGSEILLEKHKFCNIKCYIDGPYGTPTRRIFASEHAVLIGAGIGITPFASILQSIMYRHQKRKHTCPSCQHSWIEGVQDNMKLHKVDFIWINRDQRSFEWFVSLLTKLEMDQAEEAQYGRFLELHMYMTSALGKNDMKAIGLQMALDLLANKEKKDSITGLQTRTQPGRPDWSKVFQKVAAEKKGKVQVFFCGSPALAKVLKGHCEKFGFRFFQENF

Structure (SMILES) | composite z-score [1] | z-score [2] | z-score [3] | z-score [4] | z-score [5] | composite z-score [6] | composite z-score [7] | composite z-score (Torsin-1A (Homo sapiens) [8]) | composite z-score (Torsin-1A (Homo sapiens) [9]) | composite z-score [10] | z-score [11] | composite z-score [12] | z-score [13] | z-score [14] | z-score [15] | z-score [16] | z-score [17] | z-score [18] | z-score [19] | z-score [20]
C[C@@H]1C=CCC(=O)OC[C@H](C)C(=O)N2CCC[C@H]2C(=O)OC1 | 0.15 | 0.111 (inactive) | -0.736 (inactive) | -0.264 (inactive) | -0.0697 (inactive) | 0.245 | -0.21 | 3.08 | 2.85 | 2.33 | 0.665 (inactive) | -0.384 | 0.29 (inactive) | 0.149 (inactive) | 1.11 (inactive) | 0.097 (inactive) | -0.39 | -0.49 (inactive) | 0.445 (inactive) | -0.764
C=CC[C@]1(C(=O)NCc2ccccc2)N=C(c2ccc(OCCCO)cc2)O[C@H]1c1ccccc1 | -0.2 | -4.19 (inactive) | -0.71 (inactive) | 0.848 (inactive) | 1.34 (inactive) | -0.134 | -0.003 | 1.04 | 1.39 | -0.872 | -0.0491 (inactive) | 0.398 | 14.6 (active) | 1.83 (inactive) | 0.668 (inactive) | 1.26 (inactive) | -0.0429 | -2.86 (inactive) | -0.495 (inactive) | -1.96
CCOC(=O)C[C@H]1[C@H](OC(=O)c2ccc(C(=O)c3ccccc3)cc2)[C@@H](NC(=O)c2ccc(-c3ccccc3)cc2)c2cc(OCCCO)ccc2N1C(=O)c1ccc2ccccc2n1 | 0.599 | -0.0434 (inactive) | -1.22 (inactive) | -0.738 (inactive) | -0.286 (inactive) | 1.44 | -0.102 | 0.274 | 0.408 | 1.11 | 2.25 (inactive) | -0.118 | 5.21 (inactive) | 0.485 (inactive) | 0.464 (inactive) | 0.407 (inactive) | 0.756 | -1.46 (inactive) | 0.424 (inactive) | 0.216
C[C@H]1Cc2c(-c3ccccc3)nc3c(c2CO1)CN(CCOc1ccccc1)CC3 | 0.379 | -0.239 (inactive) | -0.888 (inactive) | 2.92 (inactive) | -1.46 (inactive) | 0.277 | -0.0313 | 0.132 | 0.565 | 1.17 | 0.503 (inactive) | -0.199 | 1.65 (inactive) | 0.407 (inactive) | 0.301 (inactive) | 0.0748 (inactive) | 0.426 | 0.17 (inactive) | -0.0187 (inactive) | -0.605
CCOC(=O)NN=C1C[C@@H](O)[C@@H](O)[C@@H]2[C@@H]3C(=O)N(C(C)(C)C)C(=O)[C@@H]3CC[C@@H]12 | -0.263 | 0.312 (inactive) | 0.125 (inactive) | -0.0246 (inactive) | 0.244 (inactive) | -0.784 | -0.0849 | 0.527 | 0.541 | -0.36 | -0.0206 (inactive) | -0.0601 | 0.209 (inactive) | -0.0313 (inactive) | -0.548 (inactive) | 0.0353 (inactive) | -0.12 | 0.5 (inactive) | 1.05 (inactive) | 0.295
COCCOC(=O)N1C(=O)[C@@]2(c3cc(C#CC4(O)CCCCCC4)ccc31)[C@H](C(=O)N1CCN(c3ncccn3)CC1)[C@H]1C(=O)O[C@H](c3ccccc3)[C@H](c3ccccc3)N1[C@@H]2c1ccc(OCCO)cc1 | 0.495 | -3.05 (inactive) | 0.905 (inactive) | -0.878 (inactive) | -0.249 (inactive) | 0.436 | 0.303 | 0.227 | 0.425 | 1.17 | 1.74 (inactive) | 0.485 | 11.7 (active) | 2.25 (inactive) | 1.35 (inactive) | 1.19 (inactive) | 0.372 | 1.69 (inactive) | -0.754 (inactive) | 1.24
COc1ccc(O[C@H]2C=C[C@@H](c3ccccc3)O[C@@H]2COC(=O)CCC(C)=NOC[C@@H](C)[C@H](OCc2ccccc2)C(C)C)cc1 | -0.348 | -1.55 (inactive) | -0.0552 (inactive) | -0.901 (inactive) | 0.468 (inactive) | -0.892 | -0.203 | -0.416 | -0.632 | -0.155 | -0.72 (inactive) | -0.278 | 0.857 (inactive) | 0.55 (inactive) | 0.607 (inactive) | 0.294 (inactive) | -0.656 | 0.796 (inactive) | 0.478 (inactive) | 0.329
CN(C)c1ccc(C(O)C2C=CC3C(=O)N(c4ccccc4)C(=O)C3N2Nc2ccccc2F)cc1 (stereo not given) | 0.0698 | -1.3 (inactive) | 0.136 (inactive) | 2.56 (inactive) | 1.03 (inactive) | 0.557 | -0.125 | 0.221 | 0.15 | -0.378 | -1.4 (inactive) | 0.284 | 4.37 (inactive) | 1.2 (inactive) | 0.252 (inactive) | 0.586 (inactive) | -0.288 | -2.5 (inactive) | -4.43 (inactive) | -3.99
